SMN2 splice enh – increases expression of the SMN2 splice variant; Potency, µM (titrated, usually from 46.1 µM), for the others: top-dose activity change, positive = activation, actives largely listed as activators; HEK293 SMN2-luciferase splicing reporter, luminescence, 30-36 h; 210,000 tested, 2.8% active; also: % of control where 0% means no effect; nearly all actives have a fitted effect of over 55% in size
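HEK293 cells carry an SMN2 […]–luciferase reporter in which exon 7 inclusion puts luciferase in frame. Cells were plated 10-12 h before compound addition, then incubated 30-36 h at 37C. ONE-Glo luminescence was read; sodium butyrate at 4.5 mM final served as control.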
ELG1 repair inh – inhibitors of ELG1-dependent DNA repair in HEK293T cells | HEK293T ELG1-luciferase reporter, luminescence, 16 h; DNA damage induced by 5-fluorouridine | Potency, µM (doses to about 46.1 µM), without a hit: top-dose activity change, negative = inhibition, actives largely listed as inhibitors | 330,000 tested, 2.3% active | AID 504467; also: % is scaled to controls: 0 for no effect and ±100 for the full control effect; nearly all actives have a fitted effect of over 55% in size
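Reporter activity after DNA damage by 5-fluorouridine is monitored. Compound-treated cells incubate 16 hr at 37 °C, then ONE-Glo is added for 30 min before luminescence reading.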
NPC1 prom act – NPC1 promoter activation; Huh7 NPC1 promoter luciferase reporter, 24 h; Potency, µM (titrated, usually from 9.22 µM), without a hit: at the highest dose activation, usual class: activators; 320,000 tested, 2.4% active; AID 485313; also: % of control where 0% means no effect; nearly all actives have a fitted effect of over 60% in size
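Cells: Huh7 expressing luciferase under the NPC1 promoter, 1500/well. Seeded 2 h, compound added, incubated 24 h at 37 °C. Luciferase reagent, 10 min ambient, then luminescence.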
FLuc modulator – counter-screen for miR-21 project: firefly luciferase inhibitors or activators. P08659. purified FLuc, Km substrates, luminescence inhibition. Potency, µM (highest dose often 57.5 µM), for inactives: at the highest dose activity change, negative = inhibition, actives largely listed as inhibitors. 360,000 tested, 6.9% active. AID 588342;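 also: plate controls were vehicle for no effect and reference inhibitor for full effect; nearly all actives have a fitted effect of over 55% in size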
Target sequence (P08659 whole entry, looked up): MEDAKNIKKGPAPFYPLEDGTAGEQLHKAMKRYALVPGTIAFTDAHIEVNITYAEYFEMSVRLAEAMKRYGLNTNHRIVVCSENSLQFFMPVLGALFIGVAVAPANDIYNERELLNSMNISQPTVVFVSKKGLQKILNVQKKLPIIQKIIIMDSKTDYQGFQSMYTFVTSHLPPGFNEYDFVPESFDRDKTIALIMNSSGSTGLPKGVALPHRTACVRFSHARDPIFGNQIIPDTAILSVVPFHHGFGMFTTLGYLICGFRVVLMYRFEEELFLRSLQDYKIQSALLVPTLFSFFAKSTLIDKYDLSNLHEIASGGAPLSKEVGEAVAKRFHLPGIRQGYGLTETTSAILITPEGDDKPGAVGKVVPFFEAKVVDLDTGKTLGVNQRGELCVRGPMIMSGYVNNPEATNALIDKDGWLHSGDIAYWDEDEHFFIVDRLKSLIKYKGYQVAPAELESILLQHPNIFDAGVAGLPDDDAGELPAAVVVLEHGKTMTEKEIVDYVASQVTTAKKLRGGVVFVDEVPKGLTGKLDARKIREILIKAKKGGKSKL
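Biochemical qHTS of compounds, final roughly 60 µM downward over six points, against 10 nM purified firefly luciferase using Km concentrations of substrates (10 uM D-luciferin, 10 uM ATP) in Tris acetate pH 7.5 buffer; luminescence output.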
Rab9 promoter act – Rab9 promoter activation | 320,000 tested, 2.8% active | Potency, µM (doses to about 9.22 µM), for inactives: at the top dose activation, negative = inhibition, actives largely listed as activators | Huh7 Rab9 promoter-luciferase reporter, luminescence, 24 h; also: % of control where 0% means no effect; nearly all actives have a fitted effect of over 60% in size
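Luminescence from Amplite-detected luciferase (10 minutes, ambient) reports Rab9 promoter activation. Before that, stable Rab9-luciferase Huh7 cells (1500/well, reduced-serum OP-MEM I plus 10% FBS) were exposed to compound for 24 hours at 37C.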
ELG1 genotox – induces genotoxicity in HEK293T cells with luciferase-tagged ELG1; HEK293T ELG1-luciferase reporter, luminescence, 16 h; Potency, µM (series often up to 46 µM), for the others: at the highest dose activity change, positive = activation, hits mostly activators; 330,000 tested, 1.3% active; AID 504466; also: % of control where 0% means no effect; nearly all actives have a fitted effect of over 60% in size
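Genotoxic stress is detected as increased luminescence from luciferase-tagged ELG1 in HEK293T cells, measured with ONE-Glo after a 16 hr treatment at 37 °C.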
An asterisk follows results filed as active; ? = inconclusive; · = not tested or not shown; [ ] = remark or other dose. Rows were chosen to be rich in hits. Some 9.2% of all compounds tested hit in one or more screens of this group. Calls follow the shape of the dose curve; as a rule, active = well fitted curve in the direction sought with a large enough effect; inconclusive = small, poorly fitted or top-dose-only effect, or another doubt; inactive = no such curve, though single readings can be large; an effect the other way counts as inactive or inconclusive. Potency is read from the fitted curve at half-maximal effect.

SMILES	SMN2 splice enh	ELG1 repair inh	NPC1 prom act	FLuc modulator	Rab9 promoter act	ELG1 genotox
CCOC(=O)c1cccc(NC(=O)COc2ccc3c(C)cc(=O)oc3c2)c1	-27.6%	·	·	-3.2%	·	·
O=C(c1cc(-c2cccnc2)nc2ccccc12)N1CCCc2ccccc21	-6.6%	20.6µM*	-4.1%	-19.1%	1.5%	-5.2%
O=C(Nc1ccccc1-c1nc2ccccc2s1)c1ccco1	-29.6%	?	2.3%	-1.0%	13.1%	0.3%
Cc1cc(C(F)(F)F)nc(SCC(=O)NC2CCCCC2)n1	·	0.3%	-30.3%	-0.6%	-7.2%	3.0%
COc1ccc(CCNC(=O)CCc2cn(Cc3ccc(C)cc3)c3ccccc23)cc1OC	·	·	·	3.3%	·	·
COC(=O)c1cc2oc3ccccc3c2n1CC(=O)Nc1ccc(N(C)C)cc1	1.9%	·	·	-15.1%	·	·
CC(C)(C)c1ccc(OCC(=O)Nc2ccncc2)c(Br)c1	·	-11.6%	-1.8%	21.3µM*	-1.4%	1.0%
Cc1ccc(C(=O)/C=C/c2c[nH]c3ccccc23)cc1	?	?	3.98µM*	5.36µM*	3.55µM*	?
COc1ccc(/C=C/C(=O)NCCSCc2ccco2)cc1	6.6%	?	-1.2%	16.9µM*	-0.8%	2.8%
CCOC(=O)c1cc(-c2ccccc2)nc2nc(N3CCCCC3)sc12	4.8%	?	-3.1%	-12.7%	-7.3%	-5.0%
O=C(Cc1ccc(Cl)cc1)NC1CC(=O)N(c2ccc3c(c2)OCCO3)C1 (centres undefined)	·	·	·	-1.4%	·	·
NC(=S)N/N=C/c1ccc(-c2ccc(SC(F)F)cc2)o1	·	?	-0.1%	23.9µM*	-0.1%	-3.9%
CCN(CC)c1ccc(/C=C(/C#N)C(=O)NC(C)C)o1	24.9%	?	8.4%	?	27.0%	18.6%
CC(/C=N/NC(=O)CSc1nnc(SCc2ccccc2)s1)=C\c1ccco1	16.9%	3.1%	-1.1%	21.3µM*	3.2%	1.7%
COc1cc(C(=O)N2CCN(S(=O)(=O)c3ccc(C)cc3C)CC2)ccc1OCC(=O)N1CCOCC1	·	2.31µM*	3.8%	2.5%	0.1%	2.3%
CCN(C(=O)C1=COCCO1)c1nc2c(C)cccc2s1	·	?	29.2%	15.1µM*	?	20.6µM*
O=C(CN1CCCC1)Nc1nc(-c2ccc3c(c2)CCN3C(=O)c2ccccc2F)cs1	·	?	20.0%	23.9µM*	13.4%	-14.8%
O=C(COc1cccc([N+](=O)[O-])c1)N/N=C/c1ccco1	1.6%	-2.8%	-14.3%	4.6%	-8.6%	-1.5%
COc1ccc(Cc2nnc(NC(=O)Nc3cccc(OC)c3)s2)cc1	·	11.7%	2.5%	-0.2%	-8.6%	15.1%
CC(CC(=O)Nc1nc2ccccc2[nH]1)c1ccccc1 (centres undefined)	?	?	4.47µM*	12µM*	3.98µM*	?
CC(C)C(=O)N/N=C/c1ccc(OCc2ccccc2)cc1	-6.4%	1.6%	2.1%	-14.2%	0.8%	3.6%
N#CCCN1CCN(C(=S)c2ccc(-c3cc(Cl)ccc3Cl)o2)CC1	-16.8%	-13.7%	-1.9%	-15.8%	0.8%	-2.8%
Cc1cc(NC(=O)CCN2C(=O)/C(=C/c3ccccc3F)SC2=S)no1	-17.2%	10.3%	-2.3%	-3.4%	0.5%	1.8%
COC(=O)c1ccc(NC(=O)CSc2cn(CC(=O)N3CCCCCC3)c3ccccc23)cc1	·	·	·	2.1%	·	·
c1ccc(OCC2CCNCC2)nc1	·	?	-1.4%	-2.7%	13.6%	1.7%
SMILES	SMN2 splice enh	ELG1 repair inh	NPC1 prom act	FLuc modulator	Rab9 promoter act	ELG1 genotox
O=C(/C=C/c1ccccc1)N1CCCN(C(=O)/C=C/c2ccccc2)CC1	-9.2%	-5.9%	8.2%	?	5.0%	3.2%
COc1ccc(C2CC(=O)c3cc(-c4nc(-c5cccc([N+](=O)[O-])c5)cs4)c(=O)n(-c4ccccc4N)c3C2)cc1 (centres undefined)	11.7%	·	·	-5.5%	·	·
O=C(NC(=S)Nc1ccccc1)c1ccc(Br)o1	22.4µM*	?	?	13.5µM*	?	?
O=C(Nc1nnc(C2CCCO2)s1)c1ccc(Br)cc1 (centres undefined)	26.8%	?	3.55µM*	?	?	?
COc1ccc(NC(=O)Cc2coc3ccc4ccccc4c23)cc1S(=O)(=O)N1CCOCC1	-17.3%	?	-4.3%	13.5µM*	-5.4%	0.4%
COc1ccc(C(=O)Nc2cccc(/C(C)=N/NC(=O)c3ccc([N+](=O)[O-])c(C)c3)c2)cc1OC	11.6%	?	1.4%	?	-2.9%	-11.7%
CCc1cccc(C)c1NC(=S)N(CCN(C)C)C(C)c1ccco1 (centres undefined)	·	-5.4%	-4.0%	1.1%	-2.6%	2.2%
COc1cccc(N/C=C/C(=O)c2ccc(OC)c(OC)c2)c1	·	?	3.55µM*	1.35µM*	?	?
O=C(CSc1nnc(SCc2ccccc2Cl)s1)N/N=C/c1ccc(C(=O)O)cc1	·	-3.9%	1.4%	3.38µM*	3.5%	0.4%
CC(C)(C)c1ccc2c(c1)OC(C(=O)N/N=C\c1ccc(-c3cccc(C(=O)O)c3)o1)CO2 (centres undefined)	·	?	5.4%	19µM*	1.0%	10.3%
CC(C)(C)NC(=O)CN(C(=O)Cn1nnc(-c2ccc(Cl)cc2)n1)C1CCN(Cc2ccccc2)CC1	0.2%	-6.4%	-7.7%	0.3%	2.1%	-1.5%
CCOc1ccc(S(=O)(=O)N2CCN(CN3C(=O)CC4(CCCC4)C3=O)CC2)cc1	·	20.5%	5.1%	·	-1.4%	0.3%
COc1ccc(/C=C/C(=O)NCCCN2CCCC2)cc1	·	1.5%	1.1%	4.3%	-7.9%	-0.1%
COCC1CCN(C(=O)c2cc(COc3cc(C)c(Cl)c(C)c3)on2)C1 (centres undefined)	·	?	?	16.9µM*	4.47µM*	6.3%[9.26 µM]
O=C(NCCc1cccs1)c1ccc(Cn2c(SCc3ccccc3)nc3cccnc32)cc1	·	·	·	2.69µM*	·	·
COc1ccc(/C=N\NC(=O)c2ccc(F)cc2)cc1COc1cc(F)ccc1[N+](=O)[O-]	·	20.6µM*	-18.0%	1.6%	-9.6%	-13.4%
O=C(Nc1ccccc1C(=O)NCCc1ccccc1)c1cnccn1	·	?	?	-15.7%	?	19.4%
Fc1cccc(/C=N/Nc2nncc3ccccc23)c1	·	?	0.316µM*	0.601µM*	?	0.731µM*
O=C(OCC(=O)N1CCOCC1)c1ccccc1Cc1ccccc1	11.2µM*	?	1.58µM*	9.53µM*	3.16µM*	13µM*
COc1ccc(NC(=O)CSC2CCCCC2)cc1	15.7%	?	3.16µM*	12µM*	3.55µM*	?
C=CCc1ccc(OC(=O)c2ccccc2)c(OC)c1	-5.4%	-12.2%	-3.9%	6.75µM*	-1.7%	1.5%
CN(CCO)c1c2c(nc3cc(-c4cccc(F)c4)nn13)CCCC2	23.3%	?	3.55µM*	23.9µM*	3.55µM*	?
COc1cccc2cc(C(=O)OCC(=O)NCc3ccc4c(c3)OCO4)c(=O)oc12	·	?	-2.3%	10.7µM*	1.7%	?

Assay outcomes from PubChem.
